Not all results are given here.
aSyn 5UTR act = Activators via SNCA 5'UTR binding, MLPCN | alpha-synuclein 5'UTR reporter, activators screen | activity score, % (tested at 7.5 µM), hits read low | 300,000 compounds, 7.1% hits; in the data active means activity score below about -60%
An asterisk follows results filed as active.

SMILES | aSyn 5UTR act
CSc1nc2sc3c(c2c(=O)[nH]1)CCC(C)C3 (configuration not stated) | -150.8*
N/C(=N\O)c1ccc(NC(=O)c2cccs2)cc1 | -81.1*
Clc1ccc(-c2nc3cc(CN4CCCCC4)ccc3o2)cc1 | -206.0*
Cc1ccc(NC(=O)C2CCC(CNc3c(N4CCC(C)CC4)c(=O)c3=O)CC2)cc1F (configuration not stated) | 61.2
COc1cccc(C2=CC(c3cc(OC)ccc3OC)n3nnnc3N2)c1 (configuration not stated) | -165.0*
O=C(N/N=C/c1cc2c(cc1Cl)OCO2)c1ccccn1 | -91.5*
Cc1nnnn1/C(=C\c1ccccc1)C(=O)OCC(=O)Nc1ccc(Cl)cc1F | -70.5*

Compound activity: PubChem, Broad Institute
